# Experimental data as given in the supplement of paper PMC10338343.
# ± gives the standard deviation.
# System: EfPiwi piRISC loaded with L1MC piRNA (26 nt)
# Experiment: pre-steady-state target cleavage rate (min^-1); auxiliary factor: 500 nM Ephydatia muelleri Gtsf1; guide: L1MC piRNA 5'p-UAACUAAAUACUAUGCAAGCUGUAGG; MIWI and MILI are mouse PIWI proteins and EfPiwi is from a freshwater sponge; tags in brackets are library labels; higher = faster piRNA-guided slicing of the target
# How it was run: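 In HEPES–potassium acetate buffer at 33 °C, […] transcribed, DNA-blocked target RNA library was mixed with 1 nM active affinity-purified piRISC carrying one synthetic guide, with or without 500 nM GTSF1 partner protein, for 0–8 or 0–960 min. Uncleaved targets were sequenced and normalised to depth and to weakly complementary targets; three trials were pooled and k3 was capped at 0.0001 min^-1. The pre-steady-state cleavage rate followed from a burst-and-steady-state fit.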
row,Sequence,pre-steady-state target cleavage rate
1,UCCUGGAUGAGCUAGCAUAGUAUUUAGUAA,0.00419 ± 0.0024
2,UCCUCCUACAGGCUUGCAUAGUAUUUAGUUA,0.0234 ± 0.0078
3,UCCUCCUACAGCUUGCUUAGUUUUUAGUUA,0.00738 ± 0.0023
4,UCCUCCUACAGCUUGCAUAGUAUGUAGUUA,0.00354 ± 0.0013
5,UCCUGGUACAGCUUGCAUAGAAUUUAGAAA,0.00253 ± 0.0021
6,UCCUCCUACAGCUUCCAUAGUAUUUAGAAA,0.00369 ± 0.0018
7,UCCUGGAUGAGCUUUGCAUAGUAUUUAGUUA,0.0107 ± 0.0037
8,UCCUGGUACAGCAUGCAUAGUUUUUAGUUA,0.0046 ± 0.0027
9,UCCUGCUACAGCUUGCAUAGUAUUUAGGUA,0.00342 ± 0.0016
10,UCCUGCUACUGCUUGCAUAGUAUUUAGUUA,0.00883 ± 0.003
11,UCCUCCUACAGCUUGCAUAGUAUUUAGCUA,0.00335 ± 0.0016
12,UCCUCGUACAGCUUGCAUAGUAUUAAGUUA,0.00547 ± 0.0018
13,UCCUGGAUGUCCUUGCAUAUUAUUUAGUUA,0.00283 ± 0.0025
14,UCCUGCUACAGCUUCCAUAGUAUUUACAAA,0.00279 ± 0.0021
15,UCCUCCUAGAGGUUGCAUAGUAUUUAGUUA,0.0153 ± 0.0029
16,UCCUGCUACACCUUGCUUAGUAUUUAGUUA,0.00903 ± 0.0035
17,UCCUCCUACAGCUUGCAUAGUAUUUUCUUA,0.00493 ± 0.003
18,UCCUGGAACAGCUUGCAUAGUAUUUUAGUUA,0.0192 ± 0.0054
19,UCCUGCUACAGCUUGCUUAGUAUUUAGUAA,0.00437 ± 0.0017
20,UCCUGGUACAGCUUGACAUAGUAUUUAGUUA,0.0102 ± 0.003

row,Sequence,pre-steady-state target cleavage rate
1,UCCUCCUACAGCUUGCAUUGUAUUUAGUUA,0.0211 ± 0.0059
2,UCCUGCUACAGCUAGCAUAGUAAUUAGUUA,0.00598 ± 0.0018
3,UCCUGGAUGUCCUUGCAUAGUAUUUAGUUA [g2:g19:cont:t1A],0.00824 ± 0.003
4,UCCUGGUACAGGAUGCAUAGUAUUUAGAAA,0.00448 ± 0.004
5,UCCUGGAUCACCUAGCAUAGUAUUUAGUUA,0.00614 ± 0.004
6,UCCUGGAUCAGCUUGCAUAGUAGUUAGUUA,0.0207 ± 0.0049
7,UCCUGGAUGAGCUUGCAUAGUAUUUAGUA,0.00405 ± 0.0032
8,UCCUGGAUGUCGAACGAUAGUAUUAUAGUUA,< 0.0001
9,UCCUCCUACAGCUAGCAUAGUAUUUACUUA,0.00296 ± 0.0027
10,UCCUCCUAGAGCUUGCAUAGUAUUUACAAA,0.00252 ± 0.0019
11,UCCUGGAUGUCGAACCAUAGUAAUUAGUUA,< 0.0001
12,UCCUGGUACAGCUUCCAUAGUAUUUAGUAA,0.00378 ± 0.0022
13,UCCUGGUACAGCUUGCAAAGUAAUUAGUUA,0.00305 ± 0.0021
14,UCCUGGAUGUCGAACGUAAGUAUUUAAUUA,< 0.0001
15,UCCUGGAUGUCGAACCAUAGUAUUUAGUUC [g2:g15:cont:t1C],< 0.0001
16,UCCUGGAACAGCUUCCAUAGUAUUUAGAAA,0.00411 ± 0.0022
17,UCCUGCUAGUGCUUGCAUAGUAUUUAGUAA,0.00297 ± 0.0015
18,UCCUGGAACUGCUUGCAUACUAUUUAGUUA,0.0046 ± 0.0019
19,UCCUGGAUGUCGAACCAUAGAUAUUAGUUA,< 0.0001
20,UCCUGCUACAGUUUGCAUAGUAUUUAGUUA,0.0365 ± 0.011
